Test results: ChEMBL document CHEMBL1961873, “Compounds: GSK PKIS; Assays: Nanosyn kinase panel” (2012)

How the values were obtained:
[1] = target: Death-associated protein kinase 1 (Homo sapiens) (UniProt P53355); conditions: at 1 µM;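 note: each value is a mean inhibition figure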
[2] = target: T1, Serine/threonine-protein kinase DCLK2 (Homo sapiens) (UniProt Q8N568); conditions: at 1 µM
T1 sequence (whole entry): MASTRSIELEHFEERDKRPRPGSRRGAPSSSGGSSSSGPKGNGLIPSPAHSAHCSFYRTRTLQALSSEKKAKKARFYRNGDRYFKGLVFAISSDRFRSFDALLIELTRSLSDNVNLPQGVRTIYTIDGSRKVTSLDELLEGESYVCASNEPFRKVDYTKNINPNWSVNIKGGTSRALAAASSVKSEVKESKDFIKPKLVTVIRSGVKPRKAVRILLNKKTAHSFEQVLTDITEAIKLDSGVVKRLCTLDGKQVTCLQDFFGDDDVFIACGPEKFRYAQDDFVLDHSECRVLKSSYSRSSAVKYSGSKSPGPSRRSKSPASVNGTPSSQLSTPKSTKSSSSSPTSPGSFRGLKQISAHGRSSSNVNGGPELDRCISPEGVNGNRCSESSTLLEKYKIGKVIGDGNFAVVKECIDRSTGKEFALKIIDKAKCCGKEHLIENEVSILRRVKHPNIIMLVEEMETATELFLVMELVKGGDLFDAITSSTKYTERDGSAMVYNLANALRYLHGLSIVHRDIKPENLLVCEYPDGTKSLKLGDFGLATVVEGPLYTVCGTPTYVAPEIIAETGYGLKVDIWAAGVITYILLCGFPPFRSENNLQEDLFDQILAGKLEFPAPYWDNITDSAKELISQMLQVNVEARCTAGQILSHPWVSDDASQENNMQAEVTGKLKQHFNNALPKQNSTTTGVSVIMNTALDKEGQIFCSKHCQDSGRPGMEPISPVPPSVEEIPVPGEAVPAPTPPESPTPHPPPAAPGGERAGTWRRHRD

[3] = target: MAP kinase-activated protein kinase 2 (Homo sapiens) (UniProt P49137); conditions: at 0.1 µM
[4] = target: MAP kinase-activated protein kinase 2 (Homo sapiens) (UniProt P49137); conditions: at 1 µM
[5] = target: MAP kinase-activated protein kinase 3 (Homo sapiens) (UniProt Q16644); conditions: at 0.1 µM
Chain of MAP kinase-activated protein kinase 3 (Homo sapiens) (Q16644 whole entry, looked up): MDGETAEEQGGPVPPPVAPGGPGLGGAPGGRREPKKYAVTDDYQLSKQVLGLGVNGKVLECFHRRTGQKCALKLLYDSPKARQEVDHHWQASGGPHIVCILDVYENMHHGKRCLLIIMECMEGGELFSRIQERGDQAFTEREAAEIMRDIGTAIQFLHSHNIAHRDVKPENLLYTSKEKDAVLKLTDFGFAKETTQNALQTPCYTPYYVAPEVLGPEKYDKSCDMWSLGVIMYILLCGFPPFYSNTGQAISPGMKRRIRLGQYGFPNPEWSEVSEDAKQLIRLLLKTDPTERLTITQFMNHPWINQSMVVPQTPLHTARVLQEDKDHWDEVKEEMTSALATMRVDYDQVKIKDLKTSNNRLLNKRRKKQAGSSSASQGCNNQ

[6] = target: MAP kinase-activated protein kinase 3 (Homo sapiens) (UniProt Q16644); conditions: at 1 µM
[7] = target: Serine/threonine-protein kinase MARK1 (Homo sapiens) (UniProt Q9P0L2); conditions: at 0.1 µM
Chain of Serine/threonine-protein kinase MARK1 (Homo sapiens) (Q9P0L2 whole entry, looked up): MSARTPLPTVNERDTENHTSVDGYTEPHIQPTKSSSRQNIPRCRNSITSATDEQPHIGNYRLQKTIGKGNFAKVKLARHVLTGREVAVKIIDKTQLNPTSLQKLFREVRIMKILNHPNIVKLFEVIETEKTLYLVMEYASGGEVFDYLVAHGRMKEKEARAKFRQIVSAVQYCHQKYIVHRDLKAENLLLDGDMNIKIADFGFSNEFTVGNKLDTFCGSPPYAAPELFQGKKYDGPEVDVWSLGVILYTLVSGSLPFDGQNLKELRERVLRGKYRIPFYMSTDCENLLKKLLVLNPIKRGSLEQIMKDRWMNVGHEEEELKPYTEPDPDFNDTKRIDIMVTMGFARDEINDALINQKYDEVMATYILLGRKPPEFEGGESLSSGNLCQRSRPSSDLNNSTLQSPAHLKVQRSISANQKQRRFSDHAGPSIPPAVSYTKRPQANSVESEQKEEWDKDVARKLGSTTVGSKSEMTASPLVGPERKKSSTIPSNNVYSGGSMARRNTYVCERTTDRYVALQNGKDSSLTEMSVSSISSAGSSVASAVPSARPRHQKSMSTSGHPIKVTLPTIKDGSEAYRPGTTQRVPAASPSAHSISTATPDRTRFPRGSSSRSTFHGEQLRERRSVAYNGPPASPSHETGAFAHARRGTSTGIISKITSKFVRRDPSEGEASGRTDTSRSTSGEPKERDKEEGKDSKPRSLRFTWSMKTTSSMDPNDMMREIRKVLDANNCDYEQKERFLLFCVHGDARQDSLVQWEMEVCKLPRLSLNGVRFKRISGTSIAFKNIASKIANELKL

[8] = target: Serine/threonine-protein kinase MARK1 (Homo sapiens) (UniProt Q9P0L2); conditions: at 1 µM
[9] = target: MAP/microtubule affinity-regulating kinase 3 (Homo sapiens) (UniProt P27448); conditions: at 0.1 µM
[10] = target: MAP/microtubule affinity-regulating kinase 3 (Homo sapiens) (UniProt P27448); conditions: at 1 µM
[11] = target: T2, MAP/microtubule affinity-regulating kinase 4 (Homo sapiens) (UniProt Q96L34); conditions: at 0.1 µM
T2 sequence (whole entry): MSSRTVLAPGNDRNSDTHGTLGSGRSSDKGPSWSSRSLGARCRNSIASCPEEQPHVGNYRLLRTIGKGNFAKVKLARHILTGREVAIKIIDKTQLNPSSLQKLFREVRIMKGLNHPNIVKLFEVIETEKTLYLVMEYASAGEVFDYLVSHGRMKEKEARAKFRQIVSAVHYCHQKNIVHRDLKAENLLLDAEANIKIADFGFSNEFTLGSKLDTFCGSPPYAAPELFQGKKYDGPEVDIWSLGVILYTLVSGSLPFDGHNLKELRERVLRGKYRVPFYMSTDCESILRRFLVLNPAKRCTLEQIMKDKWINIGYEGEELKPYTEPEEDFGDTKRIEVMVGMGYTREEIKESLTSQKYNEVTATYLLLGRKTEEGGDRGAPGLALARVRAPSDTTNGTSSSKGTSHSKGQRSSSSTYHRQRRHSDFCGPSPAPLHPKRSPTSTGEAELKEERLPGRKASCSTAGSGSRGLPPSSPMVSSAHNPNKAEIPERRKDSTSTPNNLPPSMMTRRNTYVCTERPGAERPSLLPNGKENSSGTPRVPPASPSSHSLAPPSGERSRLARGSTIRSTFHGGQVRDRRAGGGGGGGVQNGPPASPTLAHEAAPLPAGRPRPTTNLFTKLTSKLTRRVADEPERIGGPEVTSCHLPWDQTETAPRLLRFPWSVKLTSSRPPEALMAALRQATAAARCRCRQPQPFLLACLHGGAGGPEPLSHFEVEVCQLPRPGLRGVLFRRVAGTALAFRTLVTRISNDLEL

[12] = target: T2, MAP/microtubule affinity-regulating kinase 4 (Homo sapiens); conditions: at 1 µM
[13] = target: Maternal embryonic leucine zipper kinase (Homo sapiens) (UniProt Q14680); conditions: at 0.1 µM
Chain of Maternal embryonic leucine zipper kinase (Homo sapiens) (Q14680 whole entry, looked up): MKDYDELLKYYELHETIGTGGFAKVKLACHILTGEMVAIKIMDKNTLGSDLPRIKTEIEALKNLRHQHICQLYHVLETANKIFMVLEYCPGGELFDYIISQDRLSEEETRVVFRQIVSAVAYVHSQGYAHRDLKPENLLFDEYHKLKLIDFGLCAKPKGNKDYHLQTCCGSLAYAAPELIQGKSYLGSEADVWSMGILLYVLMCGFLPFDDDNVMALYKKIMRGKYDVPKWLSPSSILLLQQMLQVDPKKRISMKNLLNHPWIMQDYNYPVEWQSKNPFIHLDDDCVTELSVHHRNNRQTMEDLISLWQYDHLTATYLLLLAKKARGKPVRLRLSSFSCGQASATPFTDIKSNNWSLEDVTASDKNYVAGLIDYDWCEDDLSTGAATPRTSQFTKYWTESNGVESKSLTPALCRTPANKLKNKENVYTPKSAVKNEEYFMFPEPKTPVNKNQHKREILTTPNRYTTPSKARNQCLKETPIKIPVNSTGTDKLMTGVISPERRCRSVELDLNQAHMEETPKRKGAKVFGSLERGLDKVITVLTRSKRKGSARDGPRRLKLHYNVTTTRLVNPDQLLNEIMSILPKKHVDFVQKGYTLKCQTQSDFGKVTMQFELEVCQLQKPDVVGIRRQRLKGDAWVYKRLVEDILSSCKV

[14] = target: Maternal embryonic leucine zipper kinase (Homo sapiens) (UniProt Q14680); conditions: at 1 µM
[15] = target: MAP kinase-interacting serine/threonine-protein kinase 1 (Homo sapiens) (UniProt Q9BUB5); conditions: at 0.1 µM
Chain of MAP kinase-interacting serine/threonine-protein kinase 1 (Homo sapiens) (Q9BUB5 whole entry, looked up): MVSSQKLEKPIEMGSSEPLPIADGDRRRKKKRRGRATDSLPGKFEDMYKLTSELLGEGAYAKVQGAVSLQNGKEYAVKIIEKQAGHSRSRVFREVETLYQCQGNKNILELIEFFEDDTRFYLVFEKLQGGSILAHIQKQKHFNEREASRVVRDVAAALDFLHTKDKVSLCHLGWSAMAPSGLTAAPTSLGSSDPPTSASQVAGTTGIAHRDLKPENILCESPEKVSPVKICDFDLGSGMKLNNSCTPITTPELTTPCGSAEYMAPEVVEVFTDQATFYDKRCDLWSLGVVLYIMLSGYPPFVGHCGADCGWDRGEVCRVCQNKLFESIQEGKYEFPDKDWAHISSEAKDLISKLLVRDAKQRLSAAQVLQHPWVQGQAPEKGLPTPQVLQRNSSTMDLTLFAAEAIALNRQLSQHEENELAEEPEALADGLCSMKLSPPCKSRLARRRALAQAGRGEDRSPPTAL

[16] = target: MAP kinase-interacting serine/threonine-protein kinase 1 (Homo sapiens) (UniProt Q9BUB5); conditions: at 1 µM
[17] = target: MAP kinase-interacting serine/threonine-protein kinase 2 (Homo sapiens) (UniProt Q9HBH9); conditions: at 0.1 µM
Chain of MAP kinase-interacting serine/threonine-protein kinase 2 (Homo sapiens) (Q9HBH9 whole entry, looked up): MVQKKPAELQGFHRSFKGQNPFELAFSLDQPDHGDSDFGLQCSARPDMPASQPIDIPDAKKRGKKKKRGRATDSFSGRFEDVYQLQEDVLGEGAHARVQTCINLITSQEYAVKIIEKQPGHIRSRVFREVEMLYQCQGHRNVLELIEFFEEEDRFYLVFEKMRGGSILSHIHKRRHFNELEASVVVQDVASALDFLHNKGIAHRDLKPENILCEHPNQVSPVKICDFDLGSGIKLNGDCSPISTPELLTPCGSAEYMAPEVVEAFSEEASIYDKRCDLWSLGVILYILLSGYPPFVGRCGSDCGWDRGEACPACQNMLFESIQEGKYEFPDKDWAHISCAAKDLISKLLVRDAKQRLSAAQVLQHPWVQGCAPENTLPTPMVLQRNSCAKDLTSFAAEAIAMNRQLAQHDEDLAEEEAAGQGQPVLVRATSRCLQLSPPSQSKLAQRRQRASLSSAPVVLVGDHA

[18] = target: MAP kinase-interacting serine/threonine-protein kinase 2 (Homo sapiens) (UniProt Q9HBH9); conditions: at 1 µM
[19] = target: Serine/threonine-protein kinase MARK2 (Homo sapiens) (UniProt Q7KZI7); conditions: at 0.1 µM;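 note: mean percent inhibition of PAR-1Balpha kinase activity, reported from the GSK PKIS screen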
Chain of Serine/threonine-protein kinase MARK2 (Homo sapiens) (Q7KZI7 whole entry): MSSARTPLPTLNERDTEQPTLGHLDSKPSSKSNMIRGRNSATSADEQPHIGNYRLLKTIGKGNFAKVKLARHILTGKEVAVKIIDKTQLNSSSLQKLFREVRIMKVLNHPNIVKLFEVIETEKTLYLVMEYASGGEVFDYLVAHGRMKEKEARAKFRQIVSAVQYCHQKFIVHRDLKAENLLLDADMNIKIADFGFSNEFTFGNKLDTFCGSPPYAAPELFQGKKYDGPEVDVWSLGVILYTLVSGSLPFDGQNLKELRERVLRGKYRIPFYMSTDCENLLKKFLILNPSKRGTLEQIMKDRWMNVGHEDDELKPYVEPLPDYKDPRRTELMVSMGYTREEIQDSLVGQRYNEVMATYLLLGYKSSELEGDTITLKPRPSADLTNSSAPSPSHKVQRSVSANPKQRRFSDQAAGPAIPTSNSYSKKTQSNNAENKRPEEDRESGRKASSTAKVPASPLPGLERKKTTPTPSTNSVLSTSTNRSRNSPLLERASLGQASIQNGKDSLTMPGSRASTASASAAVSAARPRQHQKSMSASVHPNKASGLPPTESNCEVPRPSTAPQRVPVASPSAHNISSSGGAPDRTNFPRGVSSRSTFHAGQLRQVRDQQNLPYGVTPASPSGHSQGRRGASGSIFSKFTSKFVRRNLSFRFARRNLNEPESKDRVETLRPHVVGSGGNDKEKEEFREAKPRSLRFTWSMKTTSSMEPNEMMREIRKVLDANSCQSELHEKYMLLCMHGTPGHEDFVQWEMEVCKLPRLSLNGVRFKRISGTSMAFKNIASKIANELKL

[20] = target: T1, Serine/threonine-protein kinase DCLK2 (Homo sapiens); conditions: at 0.1 µM

Chain of Death-associated protein kinase 1 (Homo sapiens) (P53355 whole entry, looked up): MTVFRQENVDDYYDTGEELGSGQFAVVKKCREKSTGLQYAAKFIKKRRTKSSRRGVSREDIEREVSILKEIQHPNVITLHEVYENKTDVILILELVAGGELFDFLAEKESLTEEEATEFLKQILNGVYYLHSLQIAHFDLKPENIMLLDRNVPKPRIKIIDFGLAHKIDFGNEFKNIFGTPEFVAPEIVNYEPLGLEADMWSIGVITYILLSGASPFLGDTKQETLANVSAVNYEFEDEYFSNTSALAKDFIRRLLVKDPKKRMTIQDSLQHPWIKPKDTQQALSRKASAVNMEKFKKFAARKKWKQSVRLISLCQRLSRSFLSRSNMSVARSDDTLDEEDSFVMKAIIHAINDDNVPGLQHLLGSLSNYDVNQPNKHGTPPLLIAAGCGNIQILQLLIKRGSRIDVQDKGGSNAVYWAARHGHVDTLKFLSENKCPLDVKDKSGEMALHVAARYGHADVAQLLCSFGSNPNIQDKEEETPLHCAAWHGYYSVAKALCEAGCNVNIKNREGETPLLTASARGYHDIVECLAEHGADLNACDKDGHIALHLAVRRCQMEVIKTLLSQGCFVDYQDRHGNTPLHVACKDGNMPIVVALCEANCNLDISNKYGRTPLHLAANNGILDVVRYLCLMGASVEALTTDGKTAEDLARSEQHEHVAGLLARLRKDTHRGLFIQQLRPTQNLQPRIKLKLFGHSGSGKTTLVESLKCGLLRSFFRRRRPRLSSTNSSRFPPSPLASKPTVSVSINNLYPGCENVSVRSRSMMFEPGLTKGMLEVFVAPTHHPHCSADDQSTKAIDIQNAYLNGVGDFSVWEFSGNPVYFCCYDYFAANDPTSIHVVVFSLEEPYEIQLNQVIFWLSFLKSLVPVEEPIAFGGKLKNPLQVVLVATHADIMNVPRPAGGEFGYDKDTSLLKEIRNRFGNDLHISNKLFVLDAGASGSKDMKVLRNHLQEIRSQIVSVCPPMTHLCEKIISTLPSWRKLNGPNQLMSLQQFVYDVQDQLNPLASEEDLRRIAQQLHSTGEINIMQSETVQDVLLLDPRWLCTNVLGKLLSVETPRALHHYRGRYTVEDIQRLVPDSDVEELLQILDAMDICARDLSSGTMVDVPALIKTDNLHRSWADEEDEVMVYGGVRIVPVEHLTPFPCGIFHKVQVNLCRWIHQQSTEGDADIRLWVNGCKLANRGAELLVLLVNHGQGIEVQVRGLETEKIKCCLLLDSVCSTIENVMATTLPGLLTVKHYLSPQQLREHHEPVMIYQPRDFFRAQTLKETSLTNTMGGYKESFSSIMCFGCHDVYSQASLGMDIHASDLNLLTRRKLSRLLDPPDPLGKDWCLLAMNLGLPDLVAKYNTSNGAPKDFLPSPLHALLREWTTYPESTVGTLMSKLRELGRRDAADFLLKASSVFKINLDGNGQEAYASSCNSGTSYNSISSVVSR

Structure (SMILES)	inhibition [1]	inhibition [2]	inhibition [3]	inhibition [4]	inhibition [5]	inhibition [6]	inhibition [7]	inhibition [8]	inhibition [9]	inhibition [10]	inhibition [11]	inhibition [12]	inhibition [13]	inhibition [14]	inhibition [15]	inhibition [16]	inhibition [17]	inhibition [18]	inhibition [19]	inhibition [20]
CCn1c(-c2nonc2N)nc2c(C#CC(C)(C)O)nc(OC[C@@H](N)c3ccccc3)cc21	-7.69%	1.63%	-3.81%	-3.91%	-6.12%	-7.91%	0.67%	19.9%	3.1%	28.1%	1.28%	16.9%	0.84%	27.5%	-0.06%	4.44%	0.08%	3.19%	1.17%	
CNC(=O)c1cncc(/C=C/c2c(Cl)cccc2Cl)c1	0.5%	-0.73%	0.7%	2.98%	2.14%	1.96%	2.05%	2.47%	1.82%	3.1%	1.49%	3.08%	6.04%	14.7%	1.63%	6.73%	3.42%	16.3%	1%	-4.5%
Cc1cccc(-c2n[nH]cc2-c2ccc3ncccc3n2)n1	0.85%	-5.57%	0.61%	-0.07%	0.58%	2.89%	1%	1.95%	-0.37%	0.24%	-0.19%	-0.68%	1.01%	4.06%	0.44%	2.25%	0.2%	3.14%	-0.96%	
Cc1nnc(-c2ccc(C)c(-c3ccc(C(=O)Nc4cccc(C#N)c4)cc3)c2)o1	2.66%		1.02%	0.1%	5.27%	16.3%	1.96%	4.25%	2.09%	4.82%	0.41%	1.13%	-0.46%	6.64%	1.54%	4.88%	0.9%	3.32%	-1.11%	0.99%
CC1=C(C(=O)Nc2ccc3[nH]ncc3c2)C(c2ccc(Cl)c(Cl)c2)CC(=O)N1 (configuration not stated)	-1.58%	0.32%	0.89%	-0.26%	2.5%	1.83%	0.33%	5.92%	2.97%	9.26%	-0.78%	3.04%	-0.28%	5.33%	2.25%	5.99%	0.25%	1.48%	-0.78%	
CS(=O)(=O)CCNCc1nc(-c2ccc3ncnc(Nc4ccc(F)c(Cl)c4)c3c2)cs1	6.48%		1.59%	0.26%	2.16%	1.58%	1.43%	1.33%	1.69%	-1.39%	-0.14%	0.31%	-1.18%	3.48%	10.6%	50.4%	13.4%	55.7%	-0.48%	0.59%
Nc1nc(-c2ccccn2)c(-c2ccc3ncccc3n2)s1	3.99%	-0.77%	2.05%	2.02%	1.5%	3.66%	3.28%	6.18%	2.5%	8.13%	0.3%	2.26%	3.67%	7.64%	2.16%	5.61%	1%	5.53%	-3.64%	0.14%
NC(=O)c1ccc(-c2nc(-c3ccccn3)c(-c3ccc4c(c3)OCO4)[nH]2)cc1	2.62%	-8.11%	1.1%	0.74%	3.61%	5.05%	1.86%	3.27%	2.26%	11%	1.03%	0.93%	2.76%	2.1%	1.26%	5.1%	1.27%	3.13%	-0.01%	-0.58%
CC(C)=Cc1cccc2c1/C(=N/Nc1ccc(S(N)(=O)=O)cc1)C(=O)N2	10.2%		3.53%	3.71%	7.64%	7.15%	2.11%	24.8%	2.08%	20.6%	1.89%	20%	0.98%	25.6%	0.23%	7.18%	1.9%	4.65%	1.87%	0.25%
CCn1c(-c2nonc2N)nc2cncc(C(=O)N3CC[C@H](N)C3)c21	8.64%	-0.36%	1.77%	1.78%	3.01%	4.01%	4.67%	12.8%	3.75%	4.57%	2.19%	4.51%	14.8%	60.6%	3.74%	9.55%	2.07%	10.8%	1.6%	0.17%
CS(=O)(=O)Nc1ccc(N/C=C2\C(=O)Nc3ccccc32)cc1	-2.55%	-4.45%	-1.85%	-1.69%	-2.11%	-2.88%	3.85%	23.8%	0.83%	16.1%	3.29%	18.9%	-1.64%	20.9%	-0.49%	-0.33%	0.01%	5.59%	2.67%	-2.55%
CCn1c(-c2nonc2N)nc2cncc(C(=O)N3CCNCC3)c21	8.15%	1.96%	2.84%	5.04%	6.65%	10.7%	2.63%	3.48%	5.76%	7.99%	2.3%	1.48%	6.1%	9.51%	2.42%	2.99%	1.78%	0.78%	2.18%	0.84%
CS(=O)(=O)CCNCc1ccc(-c2ccc3ncnc(Nc4ccc(OCc5ccccc5)c(Cl)c4)c3c2)o1		3.26%	-3.32%	-3.36%	-5.03%	-4.68%	0.39%	1.89%	0.63%	1.81%	0.94%	1.91%	2.31%	3.16%	2.34%	6.26%	1.96%	9.71%	0.91%	-1.35%
COc1ccc(-c2nn3ncccc3c2-c2ccnc(Nc3ccc(Cl)c(C(F)(F)F)c3)n2)cc1	2.18%		1.23%	0.64%	4.41%	17.4%	2.21%	2.97%	-0.96%	6.57%	0.48%	0.08%	0.2%	4.8%	-1.04%	5.69%	1.9%	2.43%	-0.27%	1.74%
